CYP2C19 inh: inhibitors of human CYP2C19. AID 778. P33261. 96,000 compounds, 21% hits. inhibition, % at 5 µM. CYP2C19 Supersomes, luciferin-H EGE luminescence, 30 min;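 active = CYP2C19 inhibition above a set limit at 5 µM in the primary screen, cut at about 50% in these data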
CYP2C19 activ: cytochrome P450 2C19 (human) activation; 96,000 tested, under 10 active; AID 1025; activation factor at 5 µM; P33261; recombinant CYP2C19, luciferin-H EGE luminescence; stronger effect = higher value; 0 = fully inhibited enzyme, 1 = untreated enzyme;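 active = activation factor of at least 2 at 5 µM in the primary screen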
CYP2C9 inh: inhibitors of human CYP2C9. CYP2C9 Supersomes, luciferin-H conversion, luminescence. inhibition, % at 5 µM. 96,000 compounds, 20% hits;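 active = blocking of liver enzyme CYP2C9 beyond about 50% at 5 µM, limit read from the data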
sEH act: activators of human soluble epoxide hydrolase; P34913; purified human sEH enzymatic activity, activator screen; activation, % at 2 µM; 91,000 compounds, 0.04% hits; AID 717; in the data active = activation above about 37%
Target sequence (P34913 whole entry, looked up): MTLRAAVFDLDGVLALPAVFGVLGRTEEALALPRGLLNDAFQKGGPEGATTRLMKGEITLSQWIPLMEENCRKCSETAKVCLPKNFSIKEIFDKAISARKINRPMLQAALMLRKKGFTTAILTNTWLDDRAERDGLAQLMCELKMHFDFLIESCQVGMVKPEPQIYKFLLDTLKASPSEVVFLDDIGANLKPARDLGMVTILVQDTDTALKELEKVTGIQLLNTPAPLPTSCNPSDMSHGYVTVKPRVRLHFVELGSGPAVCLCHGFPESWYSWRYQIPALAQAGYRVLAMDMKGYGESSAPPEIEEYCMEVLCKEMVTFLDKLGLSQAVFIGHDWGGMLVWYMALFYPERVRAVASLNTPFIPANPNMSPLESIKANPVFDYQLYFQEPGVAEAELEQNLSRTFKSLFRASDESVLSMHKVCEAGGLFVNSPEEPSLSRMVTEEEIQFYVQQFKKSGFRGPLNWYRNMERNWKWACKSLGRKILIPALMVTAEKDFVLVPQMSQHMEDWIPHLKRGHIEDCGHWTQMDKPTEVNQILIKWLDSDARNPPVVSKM
CYP2C9 act: CYP2C9 (human) activation; P11712; recombinant CYP2C9, luciferin-H conversion, luminescence; stronger effect = higher value; factor 1 = untreated enzyme, 0 = blocked; activation factor at 5 µM; 96,000 compounds, 1.4% hits;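 active = activation factor of 2 or more for CYP2C9 at a 5 µM dose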
sEH inh: soluble epoxide hydrolase (human) inhibition | P34913 | recombinant human sEH enzymatic activity assay | inhibition, % at 2 µM | 91,000 compounds, 0.34% hits | AID 707; in the data active = inhibition above about 80%
Numbers stand for hits; n = inactive; x = no result given. Hits are enriched below; roughly 27% of the tested compounds scored in any of these assays.

SMILES	CYP2C19 inh	CYP2C19 activ	CYP2C9 inh	sEH act	CYP2C9 act	sEH inh
C/C=C/c1ccccc1OCc1ccc(C(=O)OC)o1	n	n	n	n	n	n
CC(C)c1ccccc1-n1c(SCC(=O)N2CCN(c3ccccc3)CC2)nnc1-c1cccnc1	54.9	n	56.2	n	n	n
O=C(NCCN1C(=O)CCC1=O)c1ccncc1	n	n	n	n	n	n
Cc1nc2ccc(-c3ccccc3)cc2o1	n	n	n	n	n	n
Cn1c(SCC(=O)N2CCN(c3ccccc3)CC2)nnc1-c1ccncc1	x	x	x	n	x	n
CCCCn1c(=N)n(CC(O)COc2ccc(C)cc2)c2ccccc21 (stereo unspecified)	52.0	n	n	n	n	n
COc1ccc(CCNC(=O)C23CN(Cc4ccccc4)CC2C(c2cccc([N+](=O)[O-])c2)=NO3)cc1 (stereo unspecified)	n	n	n	n	n	n
CCOc1ccc(S(=O)(=O)N2CCN(c3ccccc3)CC2)c2cccnc12	n	n	59.1	n	n	n
O=C(O)CCC(=O)Nc1ccc(S(=O)(=O)N2CCCC2)cc1	50	n	n	x	n	x
Cc1ccc(S(=O)(=O)N2CCOCC2)cc1NC(=O)c1cc2c(s1)CCC2	52	n	64	n	n	n
COc1cccc(C(=O)N2CCN(C3CCC(c4ccccc4)CC3)CC2)c1OC (stereo unspecified)	n	n	n	n	n	n
Cc1ccc(N(CC(=O)NC2CC3CCC2C3)S(C)(=O)=O)cc1C (stereo unspecified)	73.2	n	n	x	n	x
O=C(NCCCCc1ccccc1)C1CC(c2ccccc2[N+](=O)[O-])=NO1 (stereo unspecified)	51	n	n	n	n	n
O=C(CS(=O)CC(=O)Nc1cccc2c1CCCC2)Nc1ccc(F)cc1 (stereo unspecified)	n	n	n	n	n	n
C=CCn1c(NC(=O)CC)c(C(=O)OCC)sc1=S	52	n	n	n	n	n
Cc1nnc(SCc2ccc(F)cc2)s1	n	n	n	n	n	n
Cc1n[nH]c(C)c1C(=O)CC1(O)C(=O)N(Cc2ccccc2)c2ccc(Br)cc21 (stereo unspecified)	99	n	61	n	n	n
O=C(NCC1COc2ccccc2O1)C1CCCN(S(=O)(=O)c2cnc[nH]2)C1 (stereo unspecified)	90	n	50	x	n	x
COc1ccc(N2C(=O)C(Cl)=C(N3CCN(Cc4ccccc4)CC3)C2=O)cc1	n	n	n	n	n	n
CCCn1c(=O)c2c(C(F)(F)F)cc(-c3ccco3)nc2n(CCC)c1=O	n	n	n	n	n	n
COc1ccc(C(=O)Nc2ccc(N3CCOCC3)cc2)cc1OC	58.5	n	n	x	n	x
CCCCC(=O)Nc1ccc(NC(=O)CC)cc1OC	n	n	n	n	n	n
COC(=O)c1sc2nc(CSc3nc4ccc(C)cc4[nH]3)[nH]c(=O)c2c1C	n	n	n	n	n	n
Cc1c(NC(=O)COc2ncnc3ccccc23)c(=O)n(-c2ccccc2)n1C	n	n	n	n	n	n
Cc1cccc2cc(CN(Cc3cccnc3)C(=O)c3ccncc3)c(=O)[nH]c12	73	n	61	x	n	x
SMILES	CYP2C19 inh	CYP2C19 activ	CYP2C9 inh	sEH act	CYP2C9 act	sEH inh
Cc1cc(C)c2c(c1)SC1=NC(c3ccccc3)(C(F)(F)F)NC(=O)N12 (stereo unspecified)	n	n	n	n	n	n
O=C(N/N=C/c1c[nH]c2ccccc12)c1ccn(Cc2ccc(Cl)cc2Cl)n1	56.8	n	69.6	n	n	n
Cc1ccc(NC(=O)c2ccc(-c3nn(C)c(=O)c4ccccc34)cc2)c(C)c1	n	n	n	n	n	n
CCOc1c(Cl)cc(C(=O)NCCN2CCCCC2)cc1Cl	n	n	n	n	n	n
CC(=O)Nc1ccc(S(=O)(=O)N(C)CCOCc2ccccc2)cc1	55	n	n	n	2	n
CCn1nc(C)c(C(=O)Nc2cc(Oc3ccc(Cl)cc3)cc([N+](=O)[O-])c2)c1C	n	n	n	n	n	n
CCN(C(=O)CSc1nc(-c2ccccc2)c(-c2ccccc2)[nH]1)C1CCS(=O)(=O)C1 (stereo unspecified)	n	n	n	n	n	n
COc1cccc(C(=O)Nc2nc(-c3ccc4c(c3)OCO4)cs2)c1	n	n	n	n	n	n
CC(C)CC(OC(=O)c1cccs1)C(=O)NCc1ccco1 (stereo unspecified)	n	n	n	n	n	n

High-throughput results from PubChem.
